Among the data in PubChem BioAssay (EPA / NIEHS) are outcome and AC50 values, retold here.

Records with an inconclusive call do not appear. Calls of active or inactive are those of the source. Rule for the calls: active = hit-call score of the fitted dose curve at least 0.9, where 1 is the maximum; inconclusive = response in the unintended direction; inactive = score below 0.9. Peptide text beside a SMILES is read from it.

Sequence of Glucocorticoid receptor (Homo sapiens) (P04150 whole entry, looked up): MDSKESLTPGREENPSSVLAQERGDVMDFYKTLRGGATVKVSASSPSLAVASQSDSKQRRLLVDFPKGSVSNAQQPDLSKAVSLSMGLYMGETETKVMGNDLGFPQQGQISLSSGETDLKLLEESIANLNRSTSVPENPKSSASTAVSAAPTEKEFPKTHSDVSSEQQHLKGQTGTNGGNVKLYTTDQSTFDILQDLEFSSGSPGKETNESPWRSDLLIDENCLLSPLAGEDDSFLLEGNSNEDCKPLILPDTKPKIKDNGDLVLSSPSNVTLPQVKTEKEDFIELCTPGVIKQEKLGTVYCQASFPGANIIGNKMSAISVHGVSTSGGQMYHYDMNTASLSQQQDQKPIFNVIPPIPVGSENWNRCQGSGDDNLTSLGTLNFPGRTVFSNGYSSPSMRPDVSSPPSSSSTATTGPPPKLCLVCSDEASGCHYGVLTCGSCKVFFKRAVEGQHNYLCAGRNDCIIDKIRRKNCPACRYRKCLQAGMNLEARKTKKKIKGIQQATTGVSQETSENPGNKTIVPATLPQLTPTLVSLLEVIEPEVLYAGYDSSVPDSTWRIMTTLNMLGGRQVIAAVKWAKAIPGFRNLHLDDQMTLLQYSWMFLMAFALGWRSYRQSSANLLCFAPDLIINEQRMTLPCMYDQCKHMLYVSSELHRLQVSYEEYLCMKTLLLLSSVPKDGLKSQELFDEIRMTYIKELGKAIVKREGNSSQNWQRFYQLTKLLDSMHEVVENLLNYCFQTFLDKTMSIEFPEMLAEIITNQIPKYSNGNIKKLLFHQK

For the experiment, the target named is Glucocorticoid receptor (Homo sapiens) (UniProt P04150). In words: ATG_GR_TRANS: Attagene TRANS-FACTORIAL HepG2 Assay for human Glucocorticoid Receptor (GR) (AID 2282978).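 Note: activators score as hits since higher reporter transcript over DMSO is fitted.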 The settings on record: HepG2 Attagene TRANS GR reporter, mRNA transcription. As for the experimental part:
ATG_TRANS is a cell-based, multiplexed-readout assay that uses HepG2, a human liver cell line, with measurements taken at 24 hours after chemical dosing in a 24-well plate.ATG_GR_TRANS is one of 30 assay component(s) measured or calculated from the ATG_TRANS assay. It is designed to make measurements of mRNA induction, a form of inducible reporter, as detected with fluorescence intensity signals by Reverse transcription polymerase chain reaction (RT-PCR) and Capillary electrophoresis technology.Data from the assay component ATG_GR_TRANS was analyzed into 1 assay endpoint. This assay endpoint, ATG_GR_TRANS, was analyzed in the positive analysis fitting direction relative to DMSO as the negative control and baseline of activity. Using a type of inducible reporter, measures of mRNA for gain-of-signal activity can be used to understand the reporter gene at the transcription factor-level as they relate to the gene NR3C1. Furthermore, this assay endpoint can be referred to as a primary readout, because this assay has produced multiple assay endpoints where this one serves a reporter gene function. To generalize the intended target to other relatable targets, this assay endpoint is annotated to the nuclear receptor intended target family, where the subfamily is steroidal.
Human liver HepG2 cells are transiently transfected with multiple reporter transcription units (MRTUs) in 6-well plates using FuGene 6 reagent (Roche; 3 ml FuGene/1 mg DNA). The MRTU constructs are regulated by a cis-regulating element (promoter). […] A major difference between the CIS and TRANS system is that in CIS activities of endogenous TFs are measured, whereas the TRANS assay evaluates changes in activities of exogenous, chimeric NR-Gal4 proteins. […] At the end of 24 hour incubation, total RNA was isolated using TriZol reagent (Invitrogen). The isolated RNA is then reverse-transcribed using oligo(dT) primer and Mo-MLV reverse transcriptase (Invitrogen) with DNAse I (Ambion) treatment for 30 min. The one-tenth of the produced cDNA was amplified by PCR using Taq DNA polymerase (Invitrogen) and two reporter sequence-specific primers. The PCR products were fluorescently labeled by primer extension with 6-arboxyfluorescein (6-FAM) 5'-labeled reporter sequence-specific primer (2 min at 95 C, 20 s at 68 C and 10 min at 72 C) and these products were digested with 5U of HpaI (New England Biolabs) for 2h at 37 C. The fragments were purified using Qiaquick PCR columns (Qiagen), analyzed on an ABI 3130xL genetic analyzer (Applied Biosystems) with peak positions identified by using a set of X-rhodamine (ROX)-labeled MapMarker1000 molecular weight standards (BioVentures). The raw capillary electrophoresis data was processed using Attagraph software (Attagene).
Take `CC(C)(C)NC(=O)[C@H]1CC[C@H]2[C@@H]3CC[C@H]4NC(=O)C=C[C@]4(C)[C@H]3CC[C@]12C`: the compound was called inactive.
The same measure, in the same setting: next, `CCCCOCCOC(=O)COc1ccc(Cl)cc1Cl`: “inactive”; `C=C(C)C(=O)OCCOC(=O)C(=C)C`: “inactive”; `C=Cc1cccc(C)c1`: “inactive”.
The same measure, in the same setting: as for `CC12CCC(CC1)C(C)(C)O2`, the entry is “inactive”.
Usually AC50 stands for the midpoint of the concentration-response curve, whichever way the signal moves. In the case of `C=C[C@@]1(C)CC(=O)[C@]2(O)[C@@]3(C)[C@@H](O)CCC(C)(C)[C@@H]3[C@H](O)[C@H](OC(C)=O)[C@@]2(C)O1`, the AC50 was 42.5 µM (active).
As for `CC(C)=CCl`, the result was inactive.
On the same count and under the same terms, as for `CCC1COC(=O)O1` (stereo not given), the entry is “inactive”; as for `CCOC(=O)/C=C\C(=O)OCC`, “inactive”.
Consider `CN1CCN(C)CC1`, for which the call was inactive.
The same measure, in the same setting: as for `CCc1cccc(C)c1N`, the entry is “inactive”.
On to `O=C(O)c1cc(O)c2ccccc2c1O`, for which the compound was classed as inactive.
In the case of `C=C1C[C@H]2[C@@H]3C=C(C)C4=CC(=O)CC[C@]4(C)[C@H]3CC[C@]2(C)[C@@]1(OC(C)=O)C(C)=O`, the AC50 was 0.0106 µM (active).
Turning to `C=CC(=O)O[C@H]1C[C@@H]2CC[C@@]1(C)C2(C)C`, the outcome was inactive.
The same measure, in the same setting: next, `Nc1ccc(C(=O)OCCCOC(=O)c2ccc(N)cc2)cc1`: “inactive”; `CC(C)(CO)COC(=O)C(C)(C)CO`: “inactive”.
Regarding `CCC(C)c1ccccc1` (stereo not given), the call was inactive.
Still for that read-out and setting: as for `CC(C)c1cccc(C(C)C)c1N`, the entry is “inactive”.
Same read-out and setting: as for `COCC(=O)O`, the entry is “inactive”; as for `CC(C)(O)Cc1ccccc1`, “inactive”; as for `C=Cc1ccc(OC(C)=O)cc1`, “inactive”.
The same measure, in the same setting: next, `CC(C)[N+](C)(CCOC(=O)C1c2ccccc2Oc2ccccc21)C(C)C`: “inactive”; `CCCCOC(=O)CCC(C)=O`: “inactive”; `N#CC1(N)CCCCC1`: “inactive”.
On to `O=c1c(O)c(-c2ccc(O)cc2O)oc2cc(O)cc(O)c12`, for which the result was inactive.
Regarding `O=C(O)c1ccc2c(c1)C(=O)OC2=O`, the outcome was inactive.
Still for that read-out and setting: next, `c1ccc(Nc2cccc3ccccc23)cc1`: “inactive”.
As to `CC/C=C\C/C=C\C/C=C\CCCCCCCC(=O)OC`, the compound was classed as inactive.
Still for that read-out and setting: as for `CCCCCCC=O`, the entry is “inactive”; as for `CC1CC(=O)CC(C)(C)C1` (stereo not given), “inactive”.
Consider `C=CCOC(=O)c1ccc(C(=O)OCC=C)c(C(=O)OCC=C)c1`, for which the compound was called inactive.
Still for that read-out and setting: next, `CC(=O)OC(C)c1ccccc1` (stereo not given): “inactive”.
On the same count and under the same terms, next, `CC(=O)OC1CCCCC1C(C)(C)C` (stereo not given): “inactive”; `CCNc1nc(NC(C)(C)C)nc(OC)n1`: “inactive”; `CO[Si](C)(C)OC`: “inactive”.
Still for that read-out and setting: next, `O=C(Cl)c1ccc(C(=O)Cl)cc1`: “inactive”; `C=CCCCCCCCCO`: “inactive”.
For the compound `c1ccc2c(c1)[nH]c1ccccc12`, the compound was classed as inactive.
For the compound `Cc1c[nH]c(=O)[nH]c1=O`, the call was inactive.
With `COC(=O)[C@H](Cc1ccccc1)NC(=O)[C@@H](N)CC(=O)O` (H-Asp-Phe-OMe), the compound was classed as inactive.
